Screening results from PubChem BioAssay.
dFosB act: enhances mouse delta FosB homodimer DNA binding; purified delta FosB, TAMRA-CDK5 oligo fluorescence polarization; percent of positive-control signal above neutral wells; activation, % at 25 µM; hit rate 0.99% among 340,000; AID 493131; P13346;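 active = mean activation above about 17%, with every replicate also reaching it, limit read from the data, passing the limit was not always enough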
CDK5 p35 inh: inhibitors of human CDK5/p35 kinase; Q00535+Q15078; Recombinant CDK5/p35, ADP-Glo luminescence, 60 min; inhibition, % at 10 µM; hit rate 0.01% among 330,000; AID 488839;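 active = highest replicate inhibition of at least 50% and at least 75% of replicates reaching 50%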;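 note: plate controls were DMSO neutral control for no effect and GW8510 at 10 µM for full effect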
Rtt109 HAT inh: inhibitors of Candida albicans Rtt109/Vps75 histone acetyltransferase | Q5AAJ8 | purified Rtt109/Vps75, ThioGlo CoA-SH fluorescence, 4 h | inhibition, % at 34.9 µM | hit rate 0.16% among 330,000;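 active = inhibition of at least 50% in every replicate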
Target sequence (Q5AAJ8 whole entry, looked up): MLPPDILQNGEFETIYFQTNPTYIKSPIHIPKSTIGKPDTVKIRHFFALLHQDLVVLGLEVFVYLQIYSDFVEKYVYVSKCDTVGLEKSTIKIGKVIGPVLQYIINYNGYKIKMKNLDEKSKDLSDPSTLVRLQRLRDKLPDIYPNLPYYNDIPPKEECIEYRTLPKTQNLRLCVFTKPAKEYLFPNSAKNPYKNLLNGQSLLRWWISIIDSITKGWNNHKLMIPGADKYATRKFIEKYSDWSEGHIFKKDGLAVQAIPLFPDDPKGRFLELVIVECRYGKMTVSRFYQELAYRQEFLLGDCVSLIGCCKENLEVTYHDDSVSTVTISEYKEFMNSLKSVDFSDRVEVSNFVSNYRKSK
Dyrk1A ADPGlo: Dyrk1A (rat) kinase inhibition. Q63470. ADP-Glo luminescence, NFATc1 peptide. inhibition, % at 12.5 µM. hit rate 0.43% among 310,000. AID 504441; in the data active = inhibition above about 50%;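 note: plate controls were vehicle with enzyme for no effect and no enzyme for full effect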
esBAF inh: blocks esBAF chromatin remodeling in mouse ES cells; Bmi1-luciferase knock-in reporter, 24 h; 100% = twice the neutral-well signal; reporter increase, % at 12.5 µM; hit rate 2% among 350,000; AID 602393; in the data active = activation above about 40%;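 note: 0% = median of the plate's neutral control wells and 100% = double that signal; a rise in the Bmi1 reporter signal indicates esBAF inhibition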
SMARCA2 act: activators of SMARCA2 function. MG213 cells, MMTV-luciferase reporter, dexamethasone, overnight. activation, % at 9.1 µM. hit rate 1% among 370,000. AID 652017; in the data active = activation above about 7.8%;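 note: 0% = vehicle wells and 100% = reference activator wells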
Active calls of the source: *; nt = no result given. Hits are enriched below; roughly 3.2% of the tested compounds scored in any of these assays.

SMILES	dFosB act	CDK5 p35 inh	Rtt109 HAT inh	Dyrk1A ADPGlo	esBAF inh	SMARCA2 act
COc1ccc(NS(=O)(=O)c2cc(NC(=O)CNC(=O)c3ccc(C)s3)ccc2Cl)cc1	2	0	15	5	nt	0
CC1(C)Cc2c(cnn2-c2ccc(F)cc2)C(NC(=O)C2=NNC(=O)CC2)C1 (stereo unspecified)	-9	nt	2	nt	52*	7
Cc1cc(CNC(=O)c2cc(COc3ccc(F)c(F)c3)on2)nn1C	-7	1	-4	-4	65*	3
C[C@H]1CCCCO[C@@H](CN(C)S(=O)(=O)c2cn(C)cn2)[C@@H](C)CN([C@@H](C)CO)C(=O)c2cc(NC(=O)Nc3ccccc3)ccc2O1	nt	nt	nt	nt	2	nt
CC1CCN(c2ccccc2NC(=O)c2cc([N+](=O)[O-])ccc2N2CCOCC2)CC1	-13	0	54*	-10	nt	-1
CN1C(=O)c2cc(NC(=O)c3ccc(F)cc3)ccc2OC[C@@H]2O[C@H](CC(=O)NC3CCC3)CC[C@@H]21	nt	nt	nt	nt	7	nt
Cn1cnc2cc(NC(=O)c3ccc(Cl)cc3)ccc21	-6	-2	4	3	54*	5
O=c1c2ccccc2c(C=NCc2ccccn2)c(O)n1-c1ccccc1	1	-1	-2	-3	0	0
O=C(NCc1ccccc1)c1cc(-c2cccc(O)c2)on1	0	0	-7	-2	68*	4
Cc1ccc(NCCN(C)C)c2c(=O)c3cc(O)ccc3sc12	43*	1	-4	42	nt	3
O=C(c1ccccn1)N1C[C@@H]2[C@H](c3ccccc31)[C@H](CO)N2C(=O)C1CC1	nt	nt	nt	nt	-4	nt
COc1ccc(CN(C)C[C@H]2Oc3ccc(NC(=O)Cn4cnnn4)cc3CC(=O)N([C@H](C)CO)C[C@@H]2C)cc1	nt	nt	nt	nt	-1	nt
CN(C)CCCN1C(=O)c2cc3ccccc3cc2C1=O	12	0	-6	-9	4	0
COc1ccccc1C(=O)CSc1nccn1C	7	3	54*	2	-1	5
CCOc1cccc(OCCOc2ccccc2[N+](=O)[O-])c1	-2	0	3	8	80*	5
CCCC(=O)Nc1ccc(NC(=O)c2cc3ccccc3o2)c(OC)c1	2	-1	10	-2	53*	5
COc1ccc(/C=N/n2cnc3c([nH]c4ccc(F)cc43)c2=O)cc1CN1CCCC1	-20	0	3	11	-5	4
O=C(c1ccc(-c2ccccc2Cl)o1)N1CCCC(C(F)(F)F)C1 (stereo unspecified)	-3	1	-1	nt	51*	5
Cc1ccccc1NC(=O)NNC(=O)c1ccc2ccccc2c1	5	0	7	0	-10	1
CC(=O)c1cccc(S(=O)(=O)N2CCC(C(=O)O)(c3ccccc3)CC2)c1	-2	-5	-3	3	0	1
O=C(NCCc1c[nH]c2ccccc12)c1ccc(F)cc1F	-1	-3	7	-5	57*	4
O=C(Nc1ccccc1)C1=C[C@@H](c2ccc(C(F)(F)F)cc2)C[C@@H](OCCCCO)O1	2	1	-13	0	50*	2
O=C(C1CC1)N1CC[C@@H]2[C@@H](CO)Nc3ccc(Br)cc3[C@@H]21	nt	nt	nt	nt	2	nt
CC1CCC(NC(=O)c2ccc(NC(=O)CC3SC(N4CCCC4)=NC3=O)cc2)CC1 (stereo unspecified)	-4	-3	-6	5	66*	5
Cc1ccc2c(c1)COc1c3ccc(C(=O)N4CCOCC4)cc3nn1-2	4	0	0	3	57*	5
SMILES	dFosB act	CDK5 p35 inh	Rtt109 HAT inh	Dyrk1A ADPGlo	esBAF inh	SMARCA2 act
Cc1ccc2c(Cl)c(C(=O)NC3CC3)sc2c1	-3	1	-10	1	nt	2
c1ccc2c(c1)CC/C2=N/Nc1nc2ccccc2[nH]1	31*	0	-4	2	6	6
CC(=O)c1cccc(S(=O)(=O)N2CCC(C(=O)O)CC2)c1	1	0	58*	-1	nt	1
NS(=O)(=O)c1cc(C(=O)Nc2ccc3c(c2)CCC3)ccc1Cl	-6	0	6	7	77*	3
O=C(NCCc1ccccc1)c1cccc(NC(=O)C2CCC2)c1	1	1	5	11	57*	2
CC(C)CC#Cc1cnc2c(c1)C(=O)N([C@@H](C)CO)C[C@H](C)[C@@H](CN(C)Cc1ccccc1)O2	nt	nt	nt	nt	-3	nt
CO[C@H]1CN(C)C(=O)c2ccc(NC(=O)c3ccccc3)cc2OC[C@@H](C)N(C(C)=O)C[C@@H]1C	nt	nt	nt	nt	-14	nt
CN=C(c1ccco1)n1c(=S)nc(-c2ccco2)n(C)c1=S	-3	1	8	5	9	8
Cn1c(SCc2ccccc2Cl)nnc1-c1cnccn1	-5	-1	5	-2	68*	6
COc1ccc(S(=O)(=O)N(C)C[C@@H]2Oc3ccc(NS(C)(=O)=O)cc3CC(=O)N([C@@H](C)CO)C[C@H]2C)cc1	nt	nt	nt	nt	-6	nt
Cc1ccc(-c2c(C)sc(=NC(=O)c3ccco3)n2C)cc1	-6	0	-6	-4	57*	2
O=C(N/N=C/c1cccc(F)c1)c1cc(-c2ccco2)nc2ccccc12	-16	2	-2	-6	79*	-6
Cc1ccc(C(=O)O/N=C(\N)c2ccccn2)c(C)c1	-9	51*	-3	47	-83	-8
c1coc(CNc2nc(N3CCCCC3)nc3ccccc23)c1	-8	0	6	9	-6	-1
C[C@H](CO)N1C[C@H](C)[C@H](CN(C)C(=O)C2CCCCC2)OCCCC[C@H](C)Oc2ccc(NC(=O)Nc3cccc4ccccc34)cc2C1=O	nt	nt	nt	nt	1	nt
COc1ccc(NC(=O)N(C)C[C@@H]2Oc3c(NS(C)(=O)=O)cccc3C(=O)N([C@H](C)CO)C[C@@H]2C)cc1	nt	nt	nt	nt	0	nt
Nc1nc(COc2ccccc2C=O)nc(Nc2ccccc2)n1	59*	1	3	4	nt	-2
Cc1nnc(NC(=O)c2ccc3ccccc3n2)s1	-26	-3	-7	12	43*	3
CCS(=O)(=O)Nc1ccc2c(c1)C(=O)N(C)C[C@H](OC)[C@@H](C)CN(C(=O)COC)[C@H](C)CO2	nt	nt	nt	nt	-4	nt
CCOC(=O)c1c(C)[nH]c(C(=O)OCC(=O)Nc2ccc(OC)c(Cl)c2)c1C	140*	-1	7	4	-1	-3
O=C(c1ccc2ccccc2c1)N1CCc2ccccc21	2	-1	1	-1	64*	3
CN1CCN(C(=O)c2ccc(Cn3cc(Cl)cn3)o2)CC1	-1	2	-2	1	-9	7.9*
COc1ccc(CCNC(=O)CN2C(=O)CSc3ccc(S(=O)(=O)N4CCOCC4)cc32)cc1OC	1	0	3	4	-4	1
CCN(CC)S(=O)(=O)c1ccc(Nc2ccc(-c3ccc4c(c3)OCCO4)nn2)cc1	1	-1	-2	6	nt	8.6*
COC(=O)[C@H]1[C@H](CO)[C@H]2Cn3c(ccc(C4=CCCCC4)c3=O)[C@H]2N1CC1CCCCC1	nt	nt	nt	nt	0	nt
